According to ChEMBL document CHEMBL5606458, “ASAP - ZIKV NS2B-NS3 protease fluorescence single point” (2024):
Hit rate of the full screen: of about 2,700 compounds, about 160 (5.9%) showed an effect of 50% or more. This is one part of a sample in which strong results are shown more often than they occur.

Target: Nonstructural protein 3 (Zika virus) (UniProt A0A024AXB9)
Sequence (A0A024AXB9 as listed by the source): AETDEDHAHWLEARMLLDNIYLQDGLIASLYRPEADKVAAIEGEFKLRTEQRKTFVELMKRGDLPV

Compound: NC1(c2cccc(NC(=O)[C@@H](NC(=O)OCc3ccccc3)c3ccc(OCc4ccccc4)cc3)c2)CCC1
- inhibition (PRVABC59, Concentration 49.5 uM, Number of replicates 2.0, Standard deviation 2.468656231060589 %): 14.2%
- inhibition (PRVABC59, Concentration 99.01 uM, Number of replicates 2.0, Standard deviation 1.4495575723595426 %): 30.7%
- inhibition (PRVABC59, Concentration 198.0 uM, Number of replicates 2.0, Standard deviation 0.13484294125181392 %): 82.7%

Compound: NCc1ccc(NC(=O)[C@@H](NC(=O)OCc2ccccc2)c2ccc(OCc3ccccc3)cc2)cc1
- inhibition (PRVABC59, Concentration 49.5 uM, Number of replicates 2.0, Standard deviation 1.551749181482573 %): 7.22%
- inhibition (PRVABC59, Concentration 99.01 uM, Number of replicates 2.0, Standard deviation 2.287213711046402 %): 11.8%
- inhibition (PRVABC59, Concentration 198.0 uM, Number of replicates 2.0, Standard deviation 0.9961100816492645 %): 23%

Compound: CCCCCC(=O)N[C@H](C(=O)N1CCC(CN)CC1)c1ccc(OCc2ccccc2)cc1
- inhibition (PRVABC59, Concentration 49.5 uM, Number of replicates 2.0, Standard deviation 1.1847944417619873 %): 5.06%
- inhibition (PRVABC59, Concentration 99.01 uM, Number of replicates 2.0, Standard deviation 0.3935504126553241 %): 10.8%
- inhibition (PRVABC59, Concentration 198.0 uM, Number of replicates 2.0, Standard deviation 0.8347422741682105 %): 26.5%

Compound: CCCCCC(=O)N[C@H](C(=O)NCc1cccc(CN)c1)c1ccc(OCc2ccccc2)cc1
- inhibition (PRVABC59, Concentration 49.5 uM, Number of replicates 2.0, Standard deviation 0.8118332703664171 %): -3.7%
- inhibition (PRVABC59, Concentration 99.01 uM, Number of replicates 2.0, Standard deviation 11.543494465765306 %): 89.7%
- inhibition (PRVABC59, Concentration 198.0 uM, Number of replicates 2.0, Standard deviation 0.4445743989869767 %): 99%

Compound: CCCCCC(=O)N[C@H](C(=O)NCc1ccc(N)nc1)c1ccc(OCc2ccccc2)cc1
- inhibition (PRVABC59, Concentration 49.5 uM, Number of replicates 2.0, Standard deviation 0.04494641077638166 %): -2.18%
- inhibition (PRVABC59, Concentration 99.01 uM, Number of replicates 2.0, Standard deviation 0.3023657059020049 %): 1.76%
- inhibition (PRVABC59, Concentration 198.0 uM, Number of replicates 2.0, Standard deviation 0.018387068425059654 %): -1.18%

Compound: NCc1cccc(NC(=O)[C@@H](NC(=O)OCc2ccccc2)c2ccc(OCc3ccccc3)cc2)c1
- inhibition (PRVABC59, Concentration 49.5 uM, Number of replicates 2.0, Standard deviation 0.012122107981309298 %): 99.6%
- inhibition (PRVABC59, Concentration 99.01 uM, Number of replicates 2.0, Standard deviation 0.01616281064174573 %): 99.1%
- inhibition (PRVABC59, Concentration 198.0 uM, Number of replicates 2.0, Standard deviation 0.06465124256698292 %): 97.8%

Compound: O=C(Nc1cccc(N2CCNCC2)c1)c1cccc2ncccc12
- inhibition (PRVABC59, Concentration 49.5 uM, Number of replicates 2.0, Standard deviation 0.4660025311194914 %): 12.8%
- inhibition (PRVABC59, Concentration 99.01 uM, Number of replicates 2.0, Standard deviation 1.8240670503820091 %): 21.1%
- inhibition (PRVABC59, Concentration 198.0 uM, Number of replicates 2.0, Standard deviation 0.426059457023535 %): 34.4%

Compound: CCn1ccnc(N2CC[C@@H](Cc3ccncc3)C2)c1=O
- inhibition (PRVABC59, Concentration 50.0 uM, Number of replicates 2.0, Standard deviation 17.324672814645545 %): 18.6%
- inhibition (PRVABC59, Concentration 100.0 uM, Number of replicates 2.0, Standard deviation 1.6917913579666908 %): 12.9%
- inhibition (PRVABC59, Concentration 200.0 uM, Number of replicates 2.0, Standard deviation 5.92774721773736 %): 23.1%

Compound: CC(C)c1cc(CN2CCC3(CC2)C(=O)NCc2ccccc23)n[nH]1
- inhibition (PRVABC59, Concentration 49.5 uM, Number of replicates 2.0, Standard deviation 2.3847652893231714 %): 1.4%
- inhibition (PRVABC59, Concentration 99.01 uM, Number of replicates 2.0, Standard deviation 4.553677158798315 %): 2.83%
- inhibition (PRVABC59, Concentration 198.0 uM, Number of replicates 2.0, Standard deviation 2.2809894644583135 %): 6.37%

Compound: O=S(=O)(c1c[nH]c2ccccc12)N1CCC(c2cnc3ccc[nH]c2-3)CC1
- inhibition (PRVABC59, Concentration 49.5 uM, Number of replicates 2.0, Standard deviation 0.9724228784365659 %): 34%
- inhibition (PRVABC59, Concentration 99.01 uM, Number of replicates 2.0, Standard deviation 0.1115050511195736 %): 36.4%
- inhibition (PRVABC59, Concentration 198.0 uM, Number of replicates 2.0, Standard deviation 2.3986425606638684 %): 29%

Compound: CCn1ccnc(N2CC[C@H](c3ccc(OC)nc3)C2)c1=O
- inhibition (PRVABC59, Concentration 50.0 uM, Number of replicates 2.0, Standard deviation 2.450630192539874 %): 10.5%
- inhibition (PRVABC59, Concentration 100.0 uM, Number of replicates 2.0, Standard deviation 0.40502109894604904 %): 17.9%
- inhibition (PRVABC59, Concentration 200.0 uM, Number of replicates 2.0, Standard deviation 0.08715563662307181 %): 30.5%

Compound: CCCCCNC(=O)c1cc(Cl)ccc1NS(=O)(=O)c1ccc(Oc2ccccc2Cl)cc1
- inhibition (PRVABC59, Concentration 49.5 uM, Number of replicates 2.0, Standard deviation 0.82866638448688 %): 30.5%
- inhibition (PRVABC59, Concentration 99.01 uM, Number of replicates 2.0, Standard deviation 0.1903473061675686 %): 14.2%

Compound: CCCN(C)C(=O)c1cc(Cl)ccc1NS(=O)(=O)c1ccc(Oc2ccccc2Cl)cc1
- inhibition (PRVABC59, Concentration 49.5 uM, Number of replicates 2.0, Standard deviation 1.6827651888895978 %): 30.1%
- inhibition (PRVABC59, Concentration 99.01 uM, Number of replicates 2.0, Standard deviation 1.553741884480168 %): 42.7%
- inhibition (PRVABC59, Concentration 198.0 uM, Number of replicates 2.0, Standard deviation 1.4828704414225533 %): 51.4%

Compound: CN(CCS(N)(=O)=O)C(=O)c1cc(Cl)ccc1NS(=O)(=O)c1ccc(Oc2ccccc2Cl)cc1
- inhibition (PRVABC59, Concentration 49.5 uM, Number of replicates 2.0, Standard deviation 4.192376018410405 %): 8.99%
- inhibition (PRVABC59, Concentration 99.01 uM, Number of replicates 2.0, Standard deviation 3.3291863073712813 %): 17.3%
- inhibition (PRVABC59, Concentration 198.0 uM, Number of replicates 2.0, Standard deviation 0.7795966632269805 %): 72.5%
